The whole screen tested about 650,000 compounds, of which about 5,900 (0.91%) were called active. Rule as the data show it: active = inhibition above about 50%; inactive = the rest. For the sample, actives were picked, then their nearest neighbours and some compounds at random.

Microphthalmia-associated transcription factor (Homo sapiens), sequence (O75030 whole entry, looked up): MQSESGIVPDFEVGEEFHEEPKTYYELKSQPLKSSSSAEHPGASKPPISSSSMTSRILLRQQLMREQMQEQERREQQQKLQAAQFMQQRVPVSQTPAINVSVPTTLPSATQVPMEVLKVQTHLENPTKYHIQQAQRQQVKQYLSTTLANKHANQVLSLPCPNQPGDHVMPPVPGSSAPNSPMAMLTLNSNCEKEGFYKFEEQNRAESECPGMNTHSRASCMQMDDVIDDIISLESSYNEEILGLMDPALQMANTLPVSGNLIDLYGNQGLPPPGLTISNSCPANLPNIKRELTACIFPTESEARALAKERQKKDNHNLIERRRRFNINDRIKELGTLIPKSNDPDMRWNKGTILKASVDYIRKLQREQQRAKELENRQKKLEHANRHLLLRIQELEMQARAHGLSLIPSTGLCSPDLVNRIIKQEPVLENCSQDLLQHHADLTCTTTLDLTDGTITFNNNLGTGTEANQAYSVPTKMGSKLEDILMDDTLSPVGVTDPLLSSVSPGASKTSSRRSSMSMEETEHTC

This test addresses Microphthalmia-associated transcription factor (Homo sapiens) (UniProt O75030). Description: MITF inhibitors, primary screen, biochemical, AlphaScreen, human (AID 1259374).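 Also: 0% = vehicle wells with protein.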 To be noted: AlphaScreen MITF homodimerization, bead proximity signal; at 2.6 µM; hits give high values.
With `COC(=O)c1ccc(N2CCOCC2)c([N+](=O)[O-])c1`, the inhibition (as a rule, the change of the read-out against control, counted positive when it falls) was 10.3% (inactive).

As for `Cc1[nH]c(=O)[nH]c(=O)c1S(=O)(=O)N1CCC(Cc2ccccc2)CC1`, the inhibition was -4.65% (inactive).

Turning to `Cc1nc(-c2cncc(Br)c2)cc(N2CCC(O)CC2)n1`, the inhibition is 3.37% (inactive).

Take `O=C(CN1CCN(CC(=O)c2ccco2)CC1)Nc1ccc(Cl)c(Cl)c1`: the inhibition is 65.2% (active).

As to `CCc1ccc(NC(=O)CS(=O)CC(=O)NCCCc2ccccc2)cc1` (configuration not stated), the inhibition is 60.7% (active).

For `Brc1cccc(CN2CCN(Cc3cccnc3)CC2)c1`, the inhibition was 77.7% (active).

In the case of `COc1ccc(Br)cc1CN1CCN(C(C)=O)CC1`, the inhibition was 2.27% (inactive).

Turning to `O=C(c1ccc2c(c1)C(=O)N(Cc1cccnc1)C2=O)c1ccc2c(c1)C(=O)N(Cc1cccnc1)C2=O`, the inhibition is 104% (active).

For the compound `COC(=O)C1(C)NC(c2ccc(C)cc2)C2C(=O)N(c3ccc(C)cc3)C(=O)C21` (configuration not stated), the inhibition was 10.8% (inactive).

Turning to `CCOC(=O)C1C2C=CC3(CN(c4ccc(C)cc4)C(=O)C13)O2` (configuration not stated), the inhibition is 0.13% (inactive).

In the case of `CCCCC(C(=O)O)N1C(=O)/C(=C2/C(=O)N(C(C)=O)c3ccccc32)SC1=S` (configuration not stated), the inhibition is 6.57% (inactive).

For `CCOC(=O)c1cc2cccnc2nc1C`, the inhibition was 12.4% (inactive).

For `COc1ccc(OCCCC(=O)Nc2ccccc2)cc1`, the inhibition is 14.3% (inactive).

Regarding `S=c1[nH]nc(COc2cccc(Br)c2)n1-c1ccccc1`, the inhibition was 4.84% (inactive).

In the case of `Cc1cc(OCCN2CCN(C)CC2)ccc1C(C)C`, the inhibition is 59.4% (active).

On to `CCCc1[nH]n(-c2ccc(F)cc2)c(=O)c1CNN1CCOCC1`, for which the inhibition is -2.83% (inactive).

As to `C=CCn1c(C)c(/C=c2/sc3n(c2=O)C(c2ccc(OC)c(Br)c2)C(C(=O)OCC)=C(C)N=3)c2ccccc21` (configuration not stated), the inhibition is -0.97% (inactive).

With `C=CCN1C(=O)/C(=C\c2cc(OC)c(O)c([N+](=O)[O-])c2)C(=O)NC1=S`, the inhibition is 57.5% (active).

Consider `O=C(CN1CCSCC1)N/N=C/c1ccc(Cl)cc1`, for which the inhibition was 17.4% (inactive).

As to `CCOc1ccc(CN2CCN(Cc3ccc(OCC)cc3)C(CCO)C2)cc1` (configuration not stated), the inhibition was 8.91% (inactive).

For the compound `COC(=O)c1sc(NC(=O)c2ccccc2C)c(C#N)c1C`, the inhibition was 58.6% (active).

For the compound `CN1CCN(Cc2c(O)ccc3c2O/C(=C\c2ccccc2Cl)C3=O)CC1`, the inhibition was 2.25% (inactive).

On to `COc1cc(CN2CCN(c3ccccn3)CC2)cc(OC)c1O`, for which the inhibition is 19.3% (inactive).

In the case of `N#Cc1nc(COc2cccc(Cl)c2)oc1NCCCn1ccnc1`, the inhibition is 62.2% (active).

With `Cc1nn(C)c(C)c1NC(=O)Cn1nc2n(Cc3ccc(F)cc3)c3ccccc3n2c1=O`, the inhibition is 12.6% (inactive).

Consider `CCN(Cc1ccccc1)Cc1ccc([N+](=O)[O-])cc1`, for which the inhibition is 60% (active).

For `CC(=O)NC(c1ccccc1)c1ccc2cccnc2c1O` (configuration not stated), the inhibition is 54.5% (active).

Take `COc1ccc(CN2CCN(Cc3cc(OC)ccc3OC)CC2)cc1`: the inhibition is 76.4% (active).

`CCC(C)c1ccccc1NC(=O)C(C)Cl` (configuration not stated): the inhibition was -5.29% (inactive).

With `COc1cc(C(=O)N/C(=C/c2ccc3c(c2)OCO3)C(=O)NCC(=O)O)cc(OC)c1OC`, the inhibition is -4.22% (inactive).

`COc1ccc(CN2CCN(C3CCC(C)CC3)CC2)c(OC)c1OC` (configuration not stated): the inhibition was 63.1% (active).

Consider `CCCS(=O)(=O)N1CCN(Cc2cccc(Cl)c2)CC1`, for which the inhibition was 54.8% (active).

As for `CC(=O)Nc1cccc(NC(=O)Cn2cnc3c(nnn3Cc3ccccc3F)c2=O)c1`, the inhibition was 11.8% (inactive).

As to `COc1ccccc1-c1nnc(SCCN2CCOCC2)n1C`, the inhibition is 0.66% (inactive).

With `C/C(=N\N=C1\NC(=O)CC(C(=O)Nc2cccc(C(=O)O)c2)S1)c1ccccc1` (configuration not stated), the inhibition is 7.7% (inactive).

On to `COc1ccccc1CN1CCN(c2ccccn2)CC1`, for which the inhibition was 45.1% (inactive).

Take `O=C(Nc1cc(Cl)ccc1Cl)c1cc(C2CC2)on1`: the inhibition is -4.67% (inactive).

With `Cc1cccc(Nc2nc(=O)[nH]nc2C)c1`, the inhibition is 13.2% (inactive).

For `O=S(=O)(c1ccc2ccccc2c1)N1CCN(CC2CC3C=CC2C3)CC1` (configuration not stated), the inhibition is -6.53% (inactive).

`CCCC(C)C(=O)Nc1nc2c(s1)C(=O)CC(C)(C)C2` (configuration not stated): the inhibition was 6.86% (inactive).

As for `COc1cc(CN2CCN(Cc3ccccc3Br)CC2)cc(OC)c1`, the inhibition is 89.3% (active).

`O=C(NCCOc1ccccc1)c1cc(-c2ccccc2)nc2c(Cl)cccc12`: the inhibition is -8.8% (inactive).

Turning to `CC(=O)Nc1ccc(Oc2cc(NC(=O)c3cccc(F)c3)cc([N+](=O)[O-])c2)cc1`, the inhibition is 9% (inactive).

`O=C(c1ccc(C(=O)N2CCN(Cc3ccccc3)CC2)cc1)N1CCN(Cc2ccccc2)CC1`: the inhibition was 6.34% (inactive).

Consider `COc1cccc(CN2CCN(CCCc3ccccc3)CC2CCO)c1` (configuration not stated), for which the inhibition is 69% (active).

Take `CCc1ccc(N=c2oc3c(C)ncc(CO)c3cc2C(N)=S)cc1`: the inhibition is 3.64% (inactive).

Take `Cc1cccc(NC(=O)CC[C@H]2CN(Cc3ccccc3)CC[C@H]2N(C)C)c1`: the inhibition is -2.16% (inactive).

As for `CCN1C(=O)/C(=C\c2ccc(O)cc2)C(=O)NC1=S`, the inhibition was 3.62% (inactive).

`Cc1cccc(OCc2nc(C#N)c(NCCCN(C)C)o2)c1`: the inhibition is -13.4% (inactive).

For `Clc1ccc(CN2CCc3nnc(C4CCCO4)n3CC2)cc1` (configuration not stated), the inhibition was 9.36% (inactive).

`O=C(CSc1cccc[n+]1[O-])Nc1nc2ccccc2s1`: the inhibition is 14.6% (inactive).

Regarding `CN(C)CCCN(CCCN(C)C)Cc1ccc([N+](=O)[O-])cc1`, the inhibition was 37.3% (inactive).

Take `Cc1cccc(CN2CCN(C3CCCCC3)CC2)c1`: the inhibition was 33.7% (inactive).

Take `COC(=O)c1c(OC2CCCC2)cc(=O)n2c1CCN(Cc1cccnc1)CC2`: the inhibition was 2.84% (inactive).

Consider `Clc1ccccc1/C=N/Nc1nccnc1Cl`, for which the inhibition was -4.68% (inactive).

For the compound `O=C(CN(Cc1ccccc1)S(=O)(=O)c1ccc(F)cc1)NCCc1ccccc1`, the inhibition is -7.64% (inactive).

Turning to `Cc1ccc(NC(=O)Nc2nnc(CC(=O)Nc3ccccc3C)s2)cc1C`, the inhibition was 17.1% (inactive).

Take `OC1(Cc2ccccc2)CCN(Cc2ccncc2)CC1`: the inhibition is 1.54% (inactive).

Turning to `Cc1cccc(N2C(=O)NC(=O)/C(=C\c3ccc(I)o3)C2=O)c1C`, the inhibition is 57.8% (active).

With `COc1ccc(-n2nc(C(=O)N3CCC(C(N)=O)CC3)c3ccccc3c2=O)c(OC)c1`, the inhibition is 11.6% (inactive).

Regarding `CCOc1cc(/C=N/O)ccc1OCc1cccc(F)c1`, the inhibition was 9.06% (inactive).

With `COCCn1nnnc1C(C)N(CCCO)Cc1cc2cc(C)ccc2[nH]c1=O` (configuration not stated), the inhibition was -3.49% (inactive).

As for `C=CCOc1ccc(/C=C2\SC(=S)NC2=O)cc1`, the inhibition is 12.6% (inactive).

`COc1ccc(-c2cc(C(=O)OCC(=O)/C(C#N)=C(\C)N)c3ccccc3n2)cc1`: the inhibition was 7.78% (inactive).

As for `CC(=O)Nc1ccc(OCC(O)CN2CCN(c3cccc(C(F)(F)F)c3)CC2)cc1` (configuration not stated), the inhibition is 10.8% (inactive).

On to `Cc1ccc(C(=O)N/N=C\c2ccc(-c3ccc(Br)cc3)o2)cn1`, for which the inhibition was 8.68% (inactive).

For `CN(C)CCN(C)Cc1c(F)cccc1Cl`, the inhibition is 49.6% (inactive).

Turning to `C/C(=N\c1ccccn1)c1c(O)c2ccccc2oc1=O`, the inhibition is 5.79% (inactive).

As to `CN1CCN(CCCCOc2ccc(C#N)cc2)CC1`, the inhibition was 1.14% (inactive).

Regarding `O=C(CCCN1C(=O)/C(=C\c2ccco2)SC1=S)Nc1ccccc1C(=O)O`, the inhibition is 9.5% (inactive).

For `COc1ccc(N(CC(=O)N2CCN(C)CC2)S(C)(=O)=O)cc1`, the inhibition was 13.7% (inactive).

`O=C(CCCn1c(SCC(=O)c2ccc(Cl)c(Cl)c2)nc2ccsc2c1=O)NCCc1ccccc1`: the inhibition is 2.74% (inactive).

Turning to `COc1ccc(CNc2ccc3ncc(-c4cccc(O)c4)n3n2)cc1`, the inhibition is -19% (inactive).

As for `C/C(CC(=O)Nc1ccc(Cl)cc1C)=N\NC(=O)c1ccc([N+](=O)[O-])c(Cl)c1`, the inhibition is 14% (inactive).

Regarding `Cc1ccc(C2=NN3C(=N)/C(=C/c4ccc(-c5ccc(C(=O)O)cc5)o4)C(=O)N=C3S2)cc1`, the inhibition is 3.4% (inactive).

As for `Cc1ccccc1-n1c(SCC(=O)Nc2ccc(C(N)=O)cc2)nnc1-c1ccncc1`, the inhibition is 24.8% (inactive).

As for `COc1cccc(CNCc2ccc(Br)cc2)c1OC`, the inhibition was 12.2% (inactive).

Regarding `CSc1cccc(NC(=O)C2C3C=CC4(O3)C2C(=O)N(C2CCCC(C)C2C)C4C(=O)NC2CCCCC2)c1` (configuration not stated), the inhibition is -2.61% (inactive).

Turning to `O=C1NC2(CCCCC2)N(C(=O)c2ccc(Cl)cc2)C2=C1CCCC2`, the inhibition was 9.62% (inactive).

With `CC(C)CCCN1CCC(N2CCN(Cc3ccc4c(c3)OCO4)CC2)CCC1=O` (configuration not stated), the inhibition was -10.8% (inactive).

Turning to `CC(=O)N1CCN(C(=O)c2ccc(N3CC4CC(C3)c3cccc(=O)n3C4)c(NC(=O)c3cccnc3)c2)CC1` (configuration not stated), the inhibition is 60% (active).

`CNC(=O)c1cc(F)ccc1Nc1cc(Nc2ccc(NC(C)=O)cn2)ncc1C(F)(F)F`: the inhibition is 1.21% (inactive).

Turning to `COc1cccc(CN2CCN(Cc3ccc(C(F)(F)F)cc3)CC2)c1OC`, the inhibition is 77.8% (active).

Consider `N#CC1=C(N)Oc2n[nH]c(-c3ccccc3)c2C1c1cc(Cl)cc(Cl)c1OC(=O)N1CCOCC1` (configuration not stated), for which the inhibition is 1.7% (inactive).

Consider `COc1ccccc1/C=C/CN1CCN(C)CC1`, for which the inhibition is 44.2% (inactive).

Take `CC(=O)Oc1ccccc1C(=O)Nc1ccc(Cl)c(Cl)c1`: the inhibition was 0.46% (inactive).

For the compound `Cc1ccc2nc3sc(C(=O)Nc4c[nH]c(=O)[nH]c4=O)c(N)c3cc2c1`, the inhibition was 0.86% (inactive).

As to `O=C(COc1ccc(Cl)cc1Cl)Nc1cccc(Br)c1`, the inhibition was -1.08% (inactive).

`O=C(c1ccccc1)c1cccc(NC(=O)C2CCCCC2)c1`: the inhibition is -1.02% (inactive).

For the compound `CCOC(=O)CSc1ccc(C(=O)N2CCN(Cc3ccc(OC)c(OC)c3OC)CC2)cc1[N+](=O)[O-]`, the inhibition is -5.49% (inactive).

As for `CC1(C)CC(=O)C2=C(C1)N(c1cccc(Cl)c1Cl)C1=C(C(=O)CC(C)(C)C1)C2c1ccc(F)c(Br)c1`, the inhibition is -2.02% (inactive).

Consider `COCCNC(=O)c1ccc(-c2cccc(OC)c2)nc1NCC1CC1`, for which the inhibition is -12.1% (inactive).

On to `COc1ccc(CN2CCN(Cc3cccnc3)CC2)cc1OCc1ccccc1`, for which the inhibition was 75.8% (active).

For the compound `O=C(NCc1ccccc1)NC(=O)c1cccnc1`, the inhibition was 22.7% (inactive).

Regarding `Cc1noc(C)c1-c1cccc(C(=O)NCCCN2CCCC2=O)c1`, the inhibition was 12.4% (inactive).

For `CN(C)/C=C/C=C/C=C1\CCC\C(=C/C=C/C=C/N(C)C)C1=O`, the inhibition was 98.9% (active).

In the case of `COc1cccc(Nc2nnc(Cc3ccc(Cl)cc3)c(=O)[nH]2)c1`, the inhibition is 10.6% (inactive).

The record behind these values is PubChem BioAssay AID1259374 (The Scripps Research Institute Molecular Screening Center, 2018).
